CDC25B-CDK2 inh = human CDC25B-CDK2/CyclinA binding inhibition | P30305+P24941 | HTRF CDC25B-CDK2/CyclinA binding, anti-His/anti-Flag; hits give high values | z-score (concentration not given with the values) | hit rate 0.72% among 94,000 | AID 1259370; in the data active = z-score above about 3.2
TAR Tat displ = HIV-1 TAR-Tat binding disruption. HIV-1 TAR RNA, Tat peptide displacement FRET; hits give high values. z-score (test concentration not listed). hit rate 0.6% among 100,000; active = z-score of 3 or more in at least 2 runs
Starred values were filed as active, the others as inactive; · = no result shown. An excerpt weighted towards active compounds, which were near 0.9% of everything screened.

SMILES | CDC25B-CDK2 inh | TAR Tat displ
CS(=O)(=O)N1CCN(c2ccc(NC(=O)CN3C(=O)c4ccccc4S3(=O)=O)cc2)CC1 | 1.2 | 0.69
CCSc1nc2c(c(=O)[nH]1)C(c1ccc(O)c(O)c1)CC(=O)N2 (centres undefined) | 14* | 22*
COC(=O)c1cccc2c1NC(c1ccc(Br)cc1)C1CC=CC21 (centres undefined) | -0.12 | -6
Cc1sc2ncnc(Nc3ccc4c(c3)OCO4)c2c1C | · | 0.84
Cc1cc(NCc2ccc3c(c2)OCO3)n2nc(-c3ccco3)nc2n1 | · | -1.3
Oc1ccc(Cc2ccc(O)c3ncccc23)c2cccnc12 | -3.8 | 1.9
O=C1CC(c2cccs2)CC2=C1C(c1ccc(Cl)c(F)c1)Nc1ccccc1N2 (centres undefined) | -1.8 | 0.15
CCOc1ccc(C2C(C(=O)OC)=C(C)N=C3SCCC(=O)N32)cc1 (centres undefined) | 0.62 | 0.03
Oc1ccc(Cl)cc1C1=NN2C(C1)c1ccccc1OC2c1ccsc1 (centres undefined) | 0.22 | -9.1
O=C(O)CN(CC(=O)O)S(=O)(=O)c1ccccc1 | · | 17*
N#CC1=C2SCN(Cc3ccccc3)CN2C(=O)CC1c1cccc2ccccc12 (centres undefined) | 0 | -0.85
CCC(C)NC(=O)c1ccc2c(c1)N=C(C)c1cc(C)ccc1S2 (centres undefined) | -1.9 | 5.9*
CCOc1cccc2c1Oc1nc(-c3cc(Br)ccc3O)[nH]c(=O)c1C2 | -0.93 | 1.1
Nc1ccc(-c2nc3ccccc3s2)c(Cl)c1 | 7.1 | -2.1
N#Cc1nc(-c2ccc(S(=O)(=O)N3CCc4ccccc4C3)cc2)oc1NCCCn1ccnc1 | 11* | 2.7
CC(C)N1C(=O)C(O)(CC(=O)c2ccccc2)c2ccccc21 (centres undefined) | 0.13 | 0.83
Cc1cc(NC(=O)C(Sc2nnc(C)s2)c2ccccc2)no1 (centres undefined) | -0.32 | 0.06
CC(C)(C)c1nnc2sc(/C=C/c3ccco3)nn12 | -1.5 | -2.2
CCOC(=O)c1c(S(=O)(=O)N2CCCC(C(=O)NC3CC3)C2)c(C)n(C)c1C (centres undefined) | · | 1.8
Nc1cc(-c2ccc(Cl)cc2)nn1S(=O)(=O)Cc1ccccc1 | -2.9 | ·
CC(C)CC(C(=O)Nc1ccccc1F)N1Cc2ccccc2C1=O (centres undefined) | · | -0.69
C=C1c2c(Cl)ccc(O)c2C(O)=C2C(=O)[C@]3(O)C(O)=C(C(N)=O)C(=O)[C@@H](N(C)C)[C@@H]3[C@@H](O)[C@H]12 | · | 20*
O=C1c2ccccc2C(=O)c2c(NCCc3ccc(O)cc3)ccc(NCCc3ccc(O)cc3)c21 | 2.7 | ·
O=C1CC(c2ccco2)Cc2[nH]c(=O)c(-c3nc(-c4ccc(Oc5ccccc5)cc4)cs3)cc21 (centres undefined) | 16 | 0.71
O=C(NCC1CCCO1)C1CCN(c2nn3c(=O)c4c(nc3s2)CCCC4)CC1 (centres undefined) | · | 2
SMILES | CDC25B-CDK2 inh | TAR Tat displ
O=C1Nc2cc(Cl)ccc2SC2CCCCC2O1 (centres undefined) | 20* | ·
COc1cc2[nH]c3c(=O)n(CCN4CCCCC4C)cnc3c2cc1OC (centres undefined) | -1.1 | 6.4*
COc1ccc(-c2nn3c(=O)cc(COc4ccccc4OC)nc3s2)cc1 | -1.2 | 0.86
O=C1OC(c2ccccc2)C(Cl)=C1Cl (centres undefined) | -2.6 | ·
Cc1[nH]c(=O)[nH]c(=O)c1S(=O)(=O)Nc1ccc2oc(-c3ccncc3)nc2c1 | · | 6.2*
CCOC(=O)CSc1nnc(-c2ccccc2)c(=O)[nH]1 | 2.1 | -0.43
CC(=C/C(=O)O)/C(=C\c1cccnc1)C(=O)O | -1.3 | ·
Cc1cccc(C2Nc3ccccc3NC3=C2C(=O)CC(c2ccccc2)C3)c1 (centres undefined) | -0.44 | -2.5
CC1=C(C(=O)OCc2ccccc2)C(c2cccc(O)c2)C2=C(CC(c3cccs3)CC2=O)N1 (centres undefined) | -0.42 | 0.73
Cc1ccc(C2CC(=O)N3CN(c4ccc(Br)cc4)CSC3=C2C#N)o1 (centres undefined) | 7.3* | -1.9
CCN1CCN(c2cc(NCCO)c3c4c(onc24)-c2ccccc2C3=O)CC1 | 1.1 | 15*
CC(C)(C)c1ccc(-c2nnc3sc(-c4ccco4)nn23)cc1 | 0.94 | 2.9
CN(C)[C@@H]1C(=O)C(C(=O)NCN2CCCC2)=C(O)[C@@]2(O)C(=O)C3=C(O)c4c(O)cccc4[C@@](C)(O)C3CC12 (some centres undefined) | · | 14*
C=CCSc1nc(=O)c2c(n1C)NC(=O)CC2c1cc(F)cc(F)c1 (centres undefined) | -1.5 | 1.6
COc1ccc(C2Nc3cccc4cccc(c34)N2)cc1Br | 1.5 | 26*
CC(C)=CCC/C(C)=C/CC/C(C)=C/CO | · | 0.89
Cc1c(C(=O)O)sc2ncnc(Nc3cccc(Cl)c3)c12 | · | 21*
O=C(Nc1ccc(-n2cnnn2)cc1)c1sc2ccccc2c1Cl | 1.8 | 2.5
CC1CCCCN1CCN1C(=O)c2ccc(-c3ccco3)n2CC1(C)C(=O)NC1CCCCC1 (centres undefined) | · | -3.2
Cc1c(N2CCN(C(=O)CN3C(=O)C(C)Oc4ccccc43)CC2)c(=O)n(C)c(=O)n1C (centres undefined) | · | 0.19
O=C(O)C1Cc2c([nH]c3ccccc23)C(c2ccccc2)N1 (centres undefined) | 0.74 | ·
CN(C)S(=O)(=O)N(CC(=O)N1CCc2ccccc2C1)c1ccccc1 | -1.7 | 11*
O=S(=O)(Nc1cccc(-c2ccc(N3CCOCC3)nn2)c1)c1ccc(Oc2ccccc2)cc1 | · | -0.03
CCC1(CC)NC(=S)N(c2ccc(Cl)cc2)N1 | -1.3 | ·
COc1cccc2c1Oc1ncccc1N(C(=O)CCC(=O)O)C2 | 1.8 | 0.06
SMILES | CDC25B-CDK2 inh | TAR Tat displ
O=C1NC(NS(=O)(=O)c2ccccc2)(C(F)(F)F)C(=O)N1c1ccc(F)c(Cl)c1 (centres undefined) | 18* | ·
COc1ccc2c(c1)OCC(Cc1ccc(OC)c(OC(C)=O)c1)C2=O (centres undefined) | · | 1.1
CS(=O)(=O)Nc1nc2ccc(NC(=O)Cc3cccs3)cc2s1 | · | 16*
CC(C)Cn1cc(NC(=O)Nc2cc(F)ccc2F)c2ccccc2c1=O | · | 1.1
CCC1CCCCN1CCCNC(=O)C1CCCN(S(=O)(=O)N2CC(C)CC(C)C2)C1 (centres undefined) | · | 1.3
O=C(NC(NC(=S)Nc1cccc2ccccc12)C(Cl)(Cl)Cl)c1ccccc1F (centres undefined) | 5.3* | ·
O=C(CC1=NS(=O)(=O)c2ccccc2N1)Nc1ccc(F)c(F)c1 | · | 0.16
Cc1ccc(C(=O)c2cnc3cc4c(cc3c2N2CCOCC2)OCO4)cc1C | 1.8 | 8.8*
COc1ccc(OCc2nc(-c3ccccc3Cl)no2)cc1 | 1.3 | 0.23
Cc1sc2ncn(CC(=O)N3CCN(C)CC3)c(=O)c2c1S(=O)(=O)N1CCCCC1 | -0.41 | ·
Cc1cc(C)cc(N2C(=O)N(Cc3ccccc3Cl)C3CS(=O)(=O)CC32)c1 (centres undefined) | · | -0.18
COC(=O)C1=C(C)Nc2[nH]c(=O)[nH]c(=O)c2C1c1ccc(Br)cc1 (centres undefined) | 3.6* | 1.1
Cc1cccnc1NC(=O)Nc1ccc2c(c1)N(C)C(=O)CS2 | 5.7 | -1.5
Cn1cnc2cc(NCc3ccco3)ccc21 | 17* | 0.29
O=[N+]([O-])c1cccnc1Nc1ccccc1 | -0.63 | 0.91
CC(=O)Nc1ncccc1OC(C)=O | -0.32 | ·
Cc1ccc(-c2cc3c4c(C)n(Cc5ccc6c(c5)OCO6)c(C)c4c(C)nn3c2)o1 | 23* | 35*
Cc1nn(C)c2c1c(C(F)(F)F)cc(=O)n2CC(=O)NC1CCCCC1 | · | -0.63
Cn1c(=O)c2c(-c3ccc(C(C)(C)C)cc3)n(-c3ccccn3)cc2n(C)c1=O | 0.34 | 0
CN(C)c1ccc(N2CC(O)=C(c3nc4ccccc4[nH]3)C2=N)cc1 | -2.1 | 2.3
